High-throughput results as filed in PubChem BioAssay.
Tau fluor cs: counter-screen for tau fibril formation inhibitors. Potency, µM (top dose mostly 57.7 µM). 280,000 tested, 0.93% active. tau K18 P301L Alexa594 fluorescence, heparin fibrillization; also: nearly all actives have a fitted effect of over 55% in size
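Human tau K18 P301L (15 uM unlabeled, 0.24 uM Alexa 594-labeled) in 100 mM sodium acetate pH 7 with 20 uM heparin, 6 hr at 37 C. ThT 30 uM added, 1 hr ambient; Alexa 594 FP and total fluorescence read at 555/632 nm.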
FBPA coupling cs: counter-screen for Giardia aldolase inhibitors: coupling enzyme system. coupling enzyme system counterscreen, AmpLite Red fluorescence. activity change, negative = inhibition, % at 58.2 µM, hits read low. 290,000 tested, 0.67% active; in the data active = activity change below about -30%
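Compounds tested against the coupling enzymes alone at 57.5 uM final; readout was AmpLite Red fluorescence (525/598 nm) after 20 min at RT.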
Tau ThT inhib: tau fibrillization inhibition (ThT binding); P10636; recombinant tau K18 P301L, heparin-induced fibrillization, ThT fluorescence; Potency, µM (doses to about 57.4 µM), hits mostly inhibitors; 270,000 tested, 2.1% active; also: nearly all actives have a fitted effect of over 55% in size
Target sequence (P10636 561-689 P618L limits assumed): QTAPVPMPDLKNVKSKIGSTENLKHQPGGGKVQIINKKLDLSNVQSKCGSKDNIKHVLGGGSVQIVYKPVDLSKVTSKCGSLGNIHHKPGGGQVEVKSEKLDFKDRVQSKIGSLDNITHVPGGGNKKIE
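ThT emission at 510 nm, taken 1 hr after adding 30 uM dye, quantifies aggregates formed when 20 uM heparin acts on human tau K18 P301L for 6 hr at 37 C.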
Tau fibril FP: tau fibrillization inhibition (FP) | Potency, µM (series often up to 57.7 µM), hits mostly inhibitors | 280,000 tested, 0.39% active | P10636 | K18 P301L tau heparin fibrillization, Alexa594 FP, 6 h; also: nearly all actives have a fitted effect of over 55% in size
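FP of Alexa 594-tau after heparin (20 uM) induction. Substrate: human K18 P301L, 15 uM unlabeled, 0.24 uM labeled. Buffer 100 mM sodium acetate pH 7. 6 hr, 37 C.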
Sfp inh: Sfp phosphopantetheinyl transferase inhibition | Biochemical Sfp PPTase activity, qHTS | Potency, µM, most hits filed as inhibitors | 310,000 tested, 3.5% active;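 also: the enzyme is Sfp with the accession as filed and its product quenches rhodamine fluorescence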
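Buffer: 50 mM Hepes-Na pH 7.6, 10 mM MgCl2, 0.01% Nonidet P-40, 0.01% BSA. Enzyme 15 nM, pre-exposed to compound 15 min; substrates then added and fluorescence change tracked over 30 min.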
Large screens that a line does not name were inactive; [ ] = remark or other dose. In the library only some 5.2% were active in any assay of this set; here they are far more common. Unless noted, calls follow the shape of the dose curve; as a rule, active = well fitted curve in the direction sought with a large enough effect; inconclusive = small, poorly fitted or top-dose-only effect, or another doubt; inactive = no such curve, though single readings can be large; an effect the other way counts as inactive or inconclusive.

CC(=O)Nc1ccc(N=Nc2ccc(O)cc2)cc1	Tau ThT inhib 7.9µM
Cc1ccc(C(C[N+](=O)[O-])c2c(C)[nH]n(-c3ccccc3)c2=O)cc1 (centres undefined)	FBPA coupling cs -32, Tau ThT inhib inconclusive
COc1cccc(CNC(=O)CCCCCn2c(=S)[nH]c3ccc(N4CCOCC4)cc3c2=O)c1	Sfp inh 79µM
COc1ccc(OC)c2sc(N(CCN(C)C)C(=O)c3cc(Cl)sc3Cl)nc12	Sfp inh 56µM
Brc1ccc(Cn2c(-c3ccc(Br)o3)nc3ccccc32)o1	Tau ThT inhib inconclusive, Sfp inh inconclusive
CCN1C(=NCc2cc(OC)c(OC)c(OC)c2)N[C@@H](c2cccc(F)c2)C(C(=O)OC)=C1C	none (no result: Tau fluor cs, Tau ThT inhib, Tau fibril FP)
O=C(C1=C(O)/C(=C/c2ccc(O)cc2)CCC1)C(F)(F)F	Tau fluor cs inconclusive, Tau ThT inhib 28µM, Tau fibril FP inconclusive
Cc1ccc2c(c1)c1c3n2CCN=C3CCC1	Tau ThT inhib inconclusive
Cc1ccc(C(=O)NC(=S)Nc2cccc3nsnc23)cc1	Tau ThT inhib 12.6µM, Tau fibril FP inconclusive, Sfp inh 14.1µM
CCc1ccccc1NC(=O)C1CCN(c2nc3ccccc3[nH]2)CC1	none (no result: FBPA coupling cs, Sfp inh)
COC(=O)c1c(C)sc(-c2c(-c3ccc(F)cc3)[nH]c3[nH]c(=O)[nH]c(=O)c23)c1O	Tau fluor cs 10µM[quencher], Tau ThT inhib inconclusive (no result: FBPA coupling cs, Sfp inh)
O=C(c1csnn1)N1CCC[C@@]2(CCN(c3ccccn3)C2)C1	none (no result: Tau fluor cs, Tau ThT inhib, Tau fibril FP)
COc1cc2c(cc1OC)CN(C(=O)CN1CCN(S(=O)(=O)c3ccccc3Br)CC1)CC2	Sfp inh inconclusive (no result: Tau fluor cs, Tau ThT inhib, Tau fibril FP)
Cc1ccc(C(=O)Nc2c(C)nc3ccccn3c2=O)cc1	none (no result: FBPA coupling cs, Sfp inh)
CN(C)C(=O)NC(NC(=S)Nc1ccccc1)C(Cl)(Cl)Cl (centres undefined)	Tau fibril FP inconclusive, Sfp inh 56µM
Cc1ccc2c(NC(=S)NC(=O)c3ccccc3)cccc2n1	Sfp inh 56.2µM (no result: Tau fluor cs, FBPA coupling cs, Tau ThT inhib, Tau fibril FP)
CCN(CC)CCCNC(=O)c1nn(C)c2c1CSc1ccccc1-2	Tau fluor cs 25µM[quencher], Tau ThT inhib inconclusive, Tau fibril FP inconclusive (no result: FBPA coupling cs, Sfp inh)
Cc1ccc2nc(COc3ccccc3NC(=O)c3ccc(F)cc3)cc(=O)n2c1	none (no result: FBPA coupling cs, Sfp inh)
COc1cccc(NC(=S)Nc2cc(C(=O)O)ccc2N2CC3CC(C2)c2cccc(=O)n2C3)c1 (centres undefined)	none
Cc1cc(C)n2nc(C(=O)NNC(=O)c3ccccc3)nc2n1	Sfp inh 79.4µM
COc1ccccc1NS(=O)(=O)c1cc(NC(=O)Nc2cccc(C)c2)ccc1N1CCCCC1	Tau fluor cs inconclusive, Tau ThT inhib inconclusive, Tau fibril FP 28µM
Cc1ccc(-c2nn(-c3ccccc3)cc2C=O)o1	Sfp inh 40µM
C=CC[n+]1ccc(/C=C2\C=Cc3cc(C)ccc3N2CC)c2ccccc21	Tau ThT inhib 3.2µM, Tau fibril FP 32µM
CC1CCN(CCCNC(=O)c2cc(Sc3ccc(F)cc3)nc3ccccc23)CC1	none (no result: FBPA coupling cs, Sfp inh)
CCC(=O)Nc1ccc(-c2cc(-c3ccccc3)nc(-c3ccc(NC(=O)CC)cc3)n2)cc1	Tau fluor cs inconclusive, Tau fibril FP 11.2µM
CCOC(=O)c1c(N)sc(C(=O)OCCOC)c1C	Sfp inh 25µM
COc1ccccc1OC(C)C(=O)Nc1c(C(=O)c2ccc(Cl)cc2)oc2ccccc12 (centres undefined)	Tau fibril FP inconclusive (no result: FBPA coupling cs, Sfp inh)
CC(C)C[C@H](N)C(=O)N[C@H](C(=O)N[C@@H](CCCN=C(N)N)C(=O)N[C@H](CS)C(=O)NCC(=O)N[C@@H](CCCCN)C(=O)N[C@@H](Cc1cnc[nH]1)C(=O)N[C@@H](CO)C(=O)N[C@@H](CCCN=C(N)N)C(=O)O)C(C)C	none (no result: Tau fluor cs, Tau ThT inhib, Tau fibril FP)
COc1ccc(-c2csc(NC(=O)C3CC(=O)N(c4ccc5c(c4)OCCO5)C3)n2)cc1 (centres undefined)	Tau fluor cs inconclusive, Tau ThT inhib inconclusive
CN(C)CC(O)Cn1c2ccc(Br)cc2c2cc(Br)ccc21 (centres undefined)	Tau fluor cs inconclusive, Tau fibril FP 25µM, Sfp inh inconclusive (no result: FBPA coupling cs)
COc1ccccc1N1CCN(Cc2ccco2)CC1	Tau ThT inhib inconclusive
COC(=O)[C@@H](Cc1c[nH]c2ccccc12)NC(=O)c1ccc2c(c1)OCO2	none (no result: Tau fluor cs, Tau ThT inhib, Tau fibril FP)
COc1ccc(/C=N/Nc2cc(C)nc3ccc(Br)cc23)cc1	Sfp inh 56.2µM (no result: Tau fluor cs, Tau ThT inhib, Tau fibril FP)
COCCn1c(SCC(=O)c2ccc(C)cc2C)nc2cc(C(=O)NC3CCCC3)ccc2c1=O	none (no result: FBPA coupling cs, Sfp inh)
COc1ccc(C(=O)N/N=C/c2sc3ccccc3c2O)cc1	Tau fluor cs inconclusive, Tau ThT inhib 1.8µM
CCOCCc1nn2c(=O)cc(COC(=O)c3ccco3)nc2s1	none (no result: FBPA coupling cs, Sfp inh)
CC(=O)Nc1cccc(N=NN2CCOCC2)c1	Tau ThT inhib inconclusive, Tau fibril FP inconclusive
CCOc1cc(C2C(C(=O)OC)=C(C)NC3=C2C(=O)c2ccccc23)c(Br)cc1O (centres undefined)	Tau fluor cs 14µM[quencher], Tau ThT inhib 5µM (no result: FBPA coupling cs, Sfp inh)
